“And” between values parts separate entries of the source, which are not always exact repeats. Equal values may be shown once. Values without a mark were called inactive. Results filed as inconclusive are left out. The source made the active and inactive calls. Unless noted, calls come from the whole dose curve; as a rule, active = well fitted curve in the direction sought with a large enough effect; inconclusive = small, poorly fitted or top-dose-only effect, or another doubt; inactive = no such curve, though single readings can be large; an effect the other way counts as inactive or inconclusive. A value given as a limit tells only on which side of the number the result lay.

A short description of assay [1]: Cell Viability - HepG2 (AID 433; calls by dose curve;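 note: potency is the fitted concentration of half-maximal effect; potency for ATP loss meaning cytotoxicity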). Conditions: qHTS. The method, boiled down:
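Cytotoxicity is scored as loss of intracellular ATP in HepG2 cells exposed to compounds for 40 h. Concentration-response curves, normalized to DMSO and 100 uM tamoxifen, give AC50 values.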

Assay [2] in a line: qHTS assay for cell viability of HEK293 cells (AID 743288). Note: % is set by controls: 0 for no effect and ±100 for the full control effect; nearly all actives have a fitted effect of over 50% in size. As to conditions: ATP luminescence (CellTiter-Glo), 18 h; max response: hits give low values. Put shortly:
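Quantitative high-throughput screen: compounds were pinned onto parental HEK293 cells (2,000 per well) after a minimum 5 h settling at 37 C, incubated 18 h at 37 C, and intracellular ATP measured by luciferase luminescence.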

Assay [3] is described as follows: Cellular Toxicity (caspase-3) SK-N-SH (AID 661).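 Note: cells exposed to compound for 16 hours; 0% = DMSO basal and 100% = 10 µM staurosporine.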 The method, boiled down: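 Caspase 3/7 activation was read by luminogenic substrate cleavage after 16 hour treatment of SK-N-SH cells. Signal was scaled between DMSO and 10 uM staurosporine, and concentration-response data were fitted with the Hill equation for AC50.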
Assay [4] in a line: Cellular Toxicity (caspase-3) H-4-II-E (AID 663).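 Note: cells exposed to compound for 16 hr before readout.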 As to conditions: H-4-II-E rat hepatoma, scaled: DMSO 0%, 100 µM tamoxifen 100%; at 92.2 µM (top of the series). Put shortly: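 Caspase 3/7 activation measured by luminescent aminoluciferin substrate cleavage after 16 hr compound treatment of H-4-II-E cells in complete medium. Increase normalized between DMSO (basal) and 100 uM tamoxifen (100%); Hill-equation AC50 from concentration-response.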

A short description of assay [5]: MultiTox-Fluor Cytotoxicity Assay - LYMP1-001 - Dead Cells (AID 946). The method, boiled down:
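Cytotoxicity as increased dead-cell protease fluorescence (bis-AAF-R110, 485/520 nm), read 60 min after MultiTox-Fluor reagent. Human lymphoblastoid line exposed 16 h; Hill-fitted AC50, with DMSO as 0% and 15 uM tetraoctylammonium bromide as 100%.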

The nature of assay [6]: MultiTox-Fluor Cytotoxicity Assay - LYMP1-001 - Live Cells (AID 947).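 Note: 0% = DMSO only and full inhibition = tetraoctylammonium bromide control.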
The target of assay [7] is Peroxisome proliferator-activated receptor alpha (Homo sapiens) (UniProt Q07869). In words: qHTS assay for small molecule agonists of the peroxisome proliferator-activated receptor alpha (PPARalpha) signaling pathway (AID 651778). Note: % of control where 0% means no effect. As to conditions: PathHunter PPARalpha complementation, chemiluminescence, 6 h; max response: hits give high values. Put shortly:
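Chemiluminescence from complemented enzyme reported PPARalpha activation in cells after 6 hr of compound treatment at 37 C. The detection reagent was incubated for 60 min at room temperature, and compounds were scored as agonists.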

For assay [8], the target named is Nuclear receptor ROR-gamma (Homo sapiens) (UniProt P51449). In words: qHTS assay for small molecule antagonists of the retinoid-related orphan receptor gamma (ROR-gamma) signaling pathway (AID 651802). Note: nearly all actives have a fitted effect of over 60% in size. Note: potency is the fitted concentration of half-maximal effect. The method, boiled down: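 Luminescence (One-Glo, 30 min RT) measured 16 h after compound addition and doxycycline induction at 37C. Reporter: RORE-luciferase under TET-inducible ROR-gamma in CHO cells.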
Chain of Nuclear receptor ROR-gamma (Homo sapiens) (P51449 whole entry, looked up): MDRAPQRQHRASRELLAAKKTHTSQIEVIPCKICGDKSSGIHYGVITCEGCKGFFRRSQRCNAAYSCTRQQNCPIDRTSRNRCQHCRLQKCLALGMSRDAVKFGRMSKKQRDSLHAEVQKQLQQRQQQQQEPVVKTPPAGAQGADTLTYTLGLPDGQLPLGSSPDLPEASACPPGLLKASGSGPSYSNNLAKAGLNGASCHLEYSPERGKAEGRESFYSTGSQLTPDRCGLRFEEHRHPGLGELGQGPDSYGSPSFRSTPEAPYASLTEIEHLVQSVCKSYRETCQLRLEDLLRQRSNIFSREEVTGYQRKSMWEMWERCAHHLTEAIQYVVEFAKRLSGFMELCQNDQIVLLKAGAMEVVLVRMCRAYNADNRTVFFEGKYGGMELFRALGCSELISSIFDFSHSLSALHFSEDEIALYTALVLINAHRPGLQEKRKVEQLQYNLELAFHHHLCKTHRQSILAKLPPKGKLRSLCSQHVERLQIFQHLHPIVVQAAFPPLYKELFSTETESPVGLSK

Assay [9] is described as follows: MultiTox-Fluor Cytotoxicity Assay - LYMP1-002 - Dead Cells (AID 960). Note: nearly all actives have a fitted effect of over 60% in size. The method, boiled down:
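Dead-cell fluorescence (Ex/Em 485/520) after 16 h compound exposure at 37 C of LYMP1-002 lymphoblastoid cells in complete medium; AC50 by Hill equation, with data scaled between DMSO and 15 uM tetraoctylammonium bromide.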

The nature of assay [10]: Cell Viability - LYMP2-013 (AID 970). Note: nearly all actives have a fitted effect of over 55% in size. Note: potency is the fitted concentration of half-maximal effect. The method, boiled down: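 qHTS cytotoxicity: ATP-dependent luminescence (CellTiter-Glo, 30 min room temperature) read after 24 h compound exposure at 37 C of 2500 LYMP2-013 lymphoblastoid cells per well. Concentration-response fitted with Hill equation to give AC50.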
The nature of assay [11]: Cell Viability - LYMP2-002 (AID 977). Note: potency is the fitted concentration of half-maximal effect. The method, boiled down: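 Human lymphoblastoid cells (2500/well) in complete medium were preincubated 5 hr at 37 C, then exposed to compounds for 24 hr at 37 C. Intracellular ATP was read by CellTiter-Glo luminescence; AC50 came from Hill-equation concentration-response fits.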
Assay [12] can be described thus: Cell Viability - LYMP2-006 (AID 978). Note: % is set by controls: 0 for no effect and ±100 for the full control effect; nearly all actives have a fitted effect of over 60% in size. The method, boiled down: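 Concentration-dependent loss of intracellular ATP in a human lymphoblastoid line after 24 hr treatment at 37 C was measured by CellTiter-Glo luminescence, with AC50 values obtained from standard Hill-equation modelling.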
The nature of assay [13]: Cell Viability - LYMP2-010 (AID 981). Note: nearly all actives have a fitted effect of over 55% in size. Note: potency is the fitted concentration of half-maximal effect. The method, boiled down: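 CellTiter-Glo ATP luminescence measured cytotoxicity after 24 h compound exposure at 37 C. LYMP2-010 cells were seeded at 2500/well, with tetraoctylammonium bromide as control; concentration-response curves gave AC50 values by the Hill equation.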
Assay [14] in a line: Cell Viability - LYMP2-020 (AID 986). Note: nearly all actives have a fitted effect of over 55% in size. Note: potency is the fitted concentration of half-maximal effect. Put shortly:
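Cytotoxicity in qHTS format: luminescent ATP readout from CellTiter-Glo after 24 h compound exposure at 37 C in complete medium. LYMP2-020 lymphoblastoid cells were seeded at 2500/well; concentration-response data fitted to the Hill equation for AC50.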

A short description of assay [15]: Cell Viability - LYMP2-022 (AID 987). Note: nearly all actives have a fitted effect of over 55% in size. Note: potency is the fitted concentration of half-maximal effect. The method, boiled down:
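Cytotoxicity read as decreased cellular ATP (CellTiter-Glo luminescence, 30 min room temperature) after 24 hours compound exposure of 2500 lymphoblastoid LYMP2-022 cells/well at 37 C. Concentration-response data fitted with standard Hill equation for AC50.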

Assay [16] can be described thus: Cell Viability - LYMP2-024 (AID 988). Note: nearly all actives have a fitted effect of over 60% in size. Note: potency is the fitted concentration of half-maximal effect. The method, boiled down:
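Cytotoxicity was taken as a decrease in ATP (CellTiter-Glo luminescence) after 24 hr compound exposure at 37 C of LYMP2-024 lymphoblastoid cells, 2500 cells/well. Concentration-response data were fitted to the Hill equation to give AC50.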

Assay [17] deals with Voltage-gated inwardly rectifying potassium channel KCNH2 (Homo sapiens) (UniProt Q12809). Briefly: qHTS Assay for Small Molecule Inhibitors of the Human hERG Channel Activity (AID 588834).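 Note: U2OS cells transduced with hERG by BacMam; top concentration of the series differs between compounds; % is set by controls: 0 for no effect and ±100 for the full control effect; lower thallium flux fluorescence means stronger hERG block; nearly all actives have a fitted effect of over 50% in size.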 Put shortly:
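Cells were infected with hERG-BacMam virus for 4 hrs at room temperature, grown overnight, then seeded at 2000/well. After dye loading and roughly 10 min compound treatment, thallium influx was triggered and fluorescence recorded.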

A short description of assay [18]: qHTS assay for small molecule antagonists of the retinoid-related orphan receptor gamma (ROR-gamma) signaling pathway - cell viability counter screen (AID 720652; active = well fitted curve in the direction sought with a large enough effect in the repeat runs; an effect the other way counts as inactive or inconclusive;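 note: compound exposure lasted 16 hr before ATP read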; note: potency is the fitted concentration of half-maximal effect). The method, boiled down: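 Cytotoxicity counter screen: intracellular ATP (CellTiter-Glo luminescence) measured in the doxycycline-induced CHO RORE-luciferase reporter line after 16 hr compound exposure at 37 C, 5% CO2.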

Assay [19] in a line: qHTS assay for cell viability of the p53RE-bla HCT-116 cell line (AID 743292). Put shortly: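 Intracellular ATP of p53RE-bla HCT-116 cells measured by luciferase luminescence following 16 h compound incubation at 37 C; DMSO-only wells served as vehicle controls.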

Chain of Peroxisome proliferator-activated receptor alpha (Homo sapiens) (Q07869 whole entry, looked up): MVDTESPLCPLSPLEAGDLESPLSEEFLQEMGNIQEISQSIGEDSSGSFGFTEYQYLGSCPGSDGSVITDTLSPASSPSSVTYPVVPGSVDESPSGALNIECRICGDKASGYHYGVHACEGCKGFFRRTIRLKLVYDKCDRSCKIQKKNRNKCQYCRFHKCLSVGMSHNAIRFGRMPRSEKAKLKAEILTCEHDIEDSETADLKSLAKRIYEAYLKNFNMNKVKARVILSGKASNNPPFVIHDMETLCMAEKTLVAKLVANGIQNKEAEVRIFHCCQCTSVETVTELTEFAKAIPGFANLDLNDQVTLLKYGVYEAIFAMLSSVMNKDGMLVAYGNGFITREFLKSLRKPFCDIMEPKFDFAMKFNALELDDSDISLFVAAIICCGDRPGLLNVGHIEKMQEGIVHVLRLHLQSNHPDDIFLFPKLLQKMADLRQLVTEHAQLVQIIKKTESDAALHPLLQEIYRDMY
Chain of Voltage-gated inwardly rectifying potassium channel KCNH2 (Homo sapiens) (Q12809 whole entry, looked up): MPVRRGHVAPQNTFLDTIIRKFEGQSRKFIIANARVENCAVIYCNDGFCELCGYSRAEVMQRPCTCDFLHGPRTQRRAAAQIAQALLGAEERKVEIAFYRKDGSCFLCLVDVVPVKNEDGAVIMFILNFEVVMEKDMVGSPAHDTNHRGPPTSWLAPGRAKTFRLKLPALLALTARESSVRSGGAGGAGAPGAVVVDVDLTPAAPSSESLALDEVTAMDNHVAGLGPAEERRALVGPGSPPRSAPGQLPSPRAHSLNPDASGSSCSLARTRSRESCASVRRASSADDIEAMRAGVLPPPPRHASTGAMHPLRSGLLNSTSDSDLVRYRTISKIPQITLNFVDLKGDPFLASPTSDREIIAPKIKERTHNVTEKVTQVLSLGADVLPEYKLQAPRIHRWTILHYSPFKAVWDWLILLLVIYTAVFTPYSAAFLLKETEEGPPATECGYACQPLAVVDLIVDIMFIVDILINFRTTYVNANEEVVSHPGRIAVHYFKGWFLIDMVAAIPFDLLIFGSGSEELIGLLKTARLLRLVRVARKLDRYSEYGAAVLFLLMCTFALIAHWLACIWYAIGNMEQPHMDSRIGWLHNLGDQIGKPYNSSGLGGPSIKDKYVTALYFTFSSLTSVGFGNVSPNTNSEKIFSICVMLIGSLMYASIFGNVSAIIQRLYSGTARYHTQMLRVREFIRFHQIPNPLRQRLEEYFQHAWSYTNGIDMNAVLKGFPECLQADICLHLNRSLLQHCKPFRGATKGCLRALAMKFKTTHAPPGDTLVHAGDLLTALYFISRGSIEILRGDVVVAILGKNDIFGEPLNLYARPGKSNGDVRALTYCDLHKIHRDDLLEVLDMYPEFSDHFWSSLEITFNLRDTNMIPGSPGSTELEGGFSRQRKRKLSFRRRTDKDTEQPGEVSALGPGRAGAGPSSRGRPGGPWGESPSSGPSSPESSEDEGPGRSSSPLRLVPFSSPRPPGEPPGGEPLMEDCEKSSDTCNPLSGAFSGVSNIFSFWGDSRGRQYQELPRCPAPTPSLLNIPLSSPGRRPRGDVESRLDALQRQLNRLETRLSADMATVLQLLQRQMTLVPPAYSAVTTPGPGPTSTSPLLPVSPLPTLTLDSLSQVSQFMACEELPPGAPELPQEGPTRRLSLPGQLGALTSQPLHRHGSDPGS

In the case of `O=[N+]([O-])c1ccccc1Cl`, the Potency in assay [1] was over 92 µM. Also, the max response in assay [2] is -0.622% and -10.4%.

Take `C(=NC1CCCCC1)=NC1CCCCC1`: the Potency in assay [1] is 3.31 µM (active); in assay [8] it was 18.8 µM (active). The result in assay [3] was inactive. In addition, the caspase-3 activation in [4] is 91.9% (active). In addition, the Potency result in assay [5] and in [6] was “inactive” each time. Besides, in assay [7], the max response was -9.68% and -4.28%.

Regarding `Oc1c(Cl)cc(Cl)cc1Cl`, the Potency in assay [1] was over 92 µM. Moreover, in [2], the max response is -4.3% and -11%.

Consider `C#CCO`, for which the Potency in assay [1] was over 92 µM. For the same compound, the call in assay [3] was inactive. Moreover, in assay [4], the caspase-3 activation was 0.354%. The Potency result in assay [5], in assay [6], in [9], in assay [10], in [11] and in assay [12] was “inactive” in each case. The Potency result in [13], in assay [14], in assay [15], in [16], in assay [17] and in assay [8] was “inactive” in each case. Moreover, the Potency result in [18] and in [19] was “inactive” in each case. The max response is -1.68% in assay [7] and -6.13% in assay [2].

For the compound `CC(=O)[O-].CC(=O)[O-].O.O.[Cd+2]`, the compound was classed as inactive in assay [3]. Moreover, in [4], the caspase-3 activation is 0.407%. For the same compound, the Potency result in [5], in assay [6], in [9] and in assay [19] was “inactive” in each case. Moreover, the Potency in assay [13] is 39.8 µM (active); in assay [18], 8.41 µM (active). The max response in [7] is -7.81%.

Regarding `O=[N+]([O-])c1cc(C(F)(F)F)cc([N+](=O)[O-])c1Cl`, the Potency in [1] was over 92 µM; in assay [10], 39.8 µM (active); in [11], 31.6 µM (active); in [13], 31.6 µM (active); in assay [14] it was 31.6 µM (active); in [15], 31.6 µM (active). Also, the Potency is 31.6 µM (active) in assay [16] and 66.8 µM (active) in assay [18]. The caspase-3 activation in assay [4] was 24.4%. Moreover, the Potency entry in assay [5], in assay [6], in assay [9], in assay [17], in [8] and in assay [19] was “inactive” each time. Besides, in [7], the max response was -4.28%.
